# Assay results taken from PubChem BioAssay.
# Activity calls are given as the source filed them. Unless noted, the rule behind the calls is not given here.
# Assays:
# [1] = compound effects on lung adenocarcinoma cell viability – A549, calcein-AM fluorescence, 48 h, basal, profiling panel (AID 1162); details: higher = more signal; note: test concentration not given here
# [2] = compound effects on differentiated 3T3-L1 adipocyte viability – cell-based, 3T3-L1 adipocytes, calcein-AM fluorescence, 48 h, basal, profiling panel (AID 1163); details: 3T3-L1 adipocytes viability, higher = more signal; note: test concentration not given here
# [3] = compound effects on hepatocellular carcinoma cell viability – HepG2, calcein-AM fluorescence, 48 h, basal, profiling panel (AID 1164); details: higher = more signal; note: test concentration not given here
# [4] = compound effects on multiple myeloma cell viability – MM1S, calcein-AM fluorescence, 48 h, basal, profiling panel (AID 1165); details: higher = more signal;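 note: viability of MM1S multiple myeloma cells under basal unstimulated conditions; test concentration not given here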
# [5] = calcein-AM signal in unstimulated myeloma cells – cell-based, calcein-AM fluorescence, 48 h, PK04 Diversity Set, profiling panel (AID 1166); details: RPMI8226 myeloma viability, higher = more signal;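 note: cells grown under basal conditions without added stimulus; test concentration not given here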
# [6] = JC-1 mitochondrial signal, unstimulated HepG2 cells – cell-based, JC-1 fluorescence, 24 h, 100 nL compound, profiling panel (AID 1167); details: HepG2 mitochondrial potential, higher = more signal; note: test concentration not given here
# [7] = JC-1 mitochondrial signal, unstimulated adipocytes – cell-based, JC-1 fluorescence, 3T3-L1 adipocytes, 24 h, 100 nL compound, profiling panel (AID 1168); details: JC-1 mitochondrial fluorescence, higher = more signal, called active from +8 up or from −8 down; note: test concentration not given here
# [8] = JC-1 mitochondrial signal, unstimulated myeloma cells – cell-based, JC-1 fluorescence, RPMI8226, 24 h, 100 nL compound, profiling panel (AID 1169); details: JC-1 mitochondrial potential fluorescence, higher = more signal; note: test concentration not given here
# [9] = JC-1 mitochondrial signal, unstimulated MM1S myeloma – cell-based, JC-1 fluorescence, 24 h, 100 nL compound, profiling panel (AID 1170); details: MM1S mitochondrial potential, higher = more signal; note: test concentration not given here
# [10] = resazurin metabolic signal in A549 cells – cell-based, resazurin fluorescence, 24 h, PK04 Diversity Set, profiling panel (AID 1171); details: A549 viability, higher = more signal, called active from +8 up or from −8 down; note: test concentration not given here
# [11] = resazurin metabolic signal in HepG2 cells – cell-based, resazurin fluorescence, 24 h, PK04 Diversity Set, profiling panel (AID 1172); details: HepG2 viability, higher = more signal; note: test concentration not given here
# [12] = budding yeast growth changes without added modifier – OD600, strain BY4716, 24 h, basal condition, primary screen (AID 1173); details: S. cerevisiae BY4716 growth, OD600, 24 h; higher = more signal, called active from +8 up or from −8 down
# [13] = viability profiling in MM1S myeloma cells – cell-based, resazurin fluorescence, basal, 24 h, PK04 Diversity Set, profiling panel (AID 1174); details: higher = more signal, called active from +8 up or from −8 down; note: test concentration not given here
# [14] = target: Dihydroorotate dehydrogenase (quinone), mitochondrial (Plasmodium falciparum (isolate 3D7)) (UniProt Q08210); assay: inhibition of P. falciparum DHODH – biochemical, C-terminal His tag, absorbance 600 nm, primary screen (AID 1175); details: PfDHODH enzyme, DCIP absorbance 600 nm; higher = more signal, called active from +8 up or from −8 down;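 note: recombinant parasite enzyme with a five histidine tag at its C terminus; test concentration not given here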
# [15] = inhibition of PAO1 biofilm formation – strain PAO1, LB-PBS medium, absorbance 600 nm, primary screen (AID 1176); note: test concentration not given here; details: P. aeruginosa PAO1 growth/biofilm, A600, 12 h; higher = more signal
# [16] = growth modulation of vineyard yeast isolate – strain RM11-1a, OD600, basal, 24 h, primary screen (AID 1177);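 note: cultures grown under basal conditions with no added stressor; test concentration not given here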; details: S. cerevisiae RM11-1a growth, OD600, 24 h; higher = more signal, called active from +8 up or from −8 down
# [17] = growth of efflux-deficient E. coli DRC39 – strain DRC39, OD650, 24 h, E. coli filamentation inducers, primary screen (AID 1178);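 note: growth measured as culture turbidity by optical density at 650 nm; test concentration not given here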; details: E. coli DRC39 acrAB, higher = more signal, called active from +8 up or from −8 down
# [18] = growth of efflux-deficient E. coli DRC39 – strain DRC39, OD650, 48 h, E. coli filamentation inducers, primary screen (AID 1179);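 note: screen aims at cell division blockers that make cells filament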; details: E. coli DRC39 delta-acrAB growth, higher = more signal, called active from +8 up or from −8 down
# [19] = viability profiling in RPMI8226 myeloma cells – cell-based, resazurin fluorescence, basal, 24 h, PK04 Diversity Set, profiling panel (AID 1180); details: higher = more signal;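 note: RPMI8826 multiple myeloma cell line at 5000 cells per well; test concentration not given here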
# [20] = target: E3 ubiquitin-protein ligase XIAP (Homo sapiens) (UniProt P98170); assay: small molecules binding XIAP protein – biophysical, small-molecule microarray, fluorescence 635 nm, primary screen (AID 1181); details: higher = more signal;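 note: score merges 667 nm emission and signal to noise over triplicate slides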
# Sequence of E3 ubiquitin-protein ligase XIAP (Homo sapiens) (P98170 whole entry, looked up): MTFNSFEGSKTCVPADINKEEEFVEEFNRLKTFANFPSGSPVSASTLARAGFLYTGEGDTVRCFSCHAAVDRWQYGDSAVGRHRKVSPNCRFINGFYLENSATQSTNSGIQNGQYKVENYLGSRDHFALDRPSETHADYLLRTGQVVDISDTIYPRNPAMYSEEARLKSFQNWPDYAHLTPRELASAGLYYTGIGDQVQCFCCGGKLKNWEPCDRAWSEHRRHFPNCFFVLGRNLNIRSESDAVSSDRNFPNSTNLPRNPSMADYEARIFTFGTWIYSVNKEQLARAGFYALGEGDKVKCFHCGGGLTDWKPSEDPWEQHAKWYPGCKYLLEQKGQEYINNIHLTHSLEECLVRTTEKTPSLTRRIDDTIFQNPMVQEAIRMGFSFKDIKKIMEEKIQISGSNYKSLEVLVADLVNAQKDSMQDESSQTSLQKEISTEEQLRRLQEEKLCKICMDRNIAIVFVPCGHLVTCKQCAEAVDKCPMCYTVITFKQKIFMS
# Sequence of Dihydroorotate dehydrogenase (quinone), mitochondrial (Plasmodium falciparum (isolate 3D7)) (Q08210 whole entry, looked up): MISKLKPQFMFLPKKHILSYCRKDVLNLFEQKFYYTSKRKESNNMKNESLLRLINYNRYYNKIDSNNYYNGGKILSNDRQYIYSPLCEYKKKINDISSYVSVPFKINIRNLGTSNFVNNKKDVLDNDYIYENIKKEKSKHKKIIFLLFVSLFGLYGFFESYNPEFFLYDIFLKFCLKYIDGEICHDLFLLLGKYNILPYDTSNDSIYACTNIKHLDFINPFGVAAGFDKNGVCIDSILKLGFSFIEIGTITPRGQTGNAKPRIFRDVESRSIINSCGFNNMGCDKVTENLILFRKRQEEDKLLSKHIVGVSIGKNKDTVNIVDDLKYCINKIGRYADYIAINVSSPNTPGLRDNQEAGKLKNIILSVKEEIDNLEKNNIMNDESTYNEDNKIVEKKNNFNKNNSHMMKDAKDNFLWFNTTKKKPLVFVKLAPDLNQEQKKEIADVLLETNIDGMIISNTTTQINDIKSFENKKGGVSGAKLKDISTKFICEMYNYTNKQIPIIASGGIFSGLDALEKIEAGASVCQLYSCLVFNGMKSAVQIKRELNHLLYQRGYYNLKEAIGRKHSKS
Compound,z-score [1],z-score [2],z-score [3],z-score [4],z-score [5],z-score [6],z-score [7],z-score [8],z-score [9],z-score [10],z-score [11],z-score [12],z-score [13],composite z-score [14],z-score [15],z-score [16],z-score [17],z-score [18],z-score [19],composite z-score [20]
C=C(CCCC)C(=O)CC[C@@H](OC(C)=O)c1ccc(OCCO)cc1,-0.0836,0.997,-0.439,-1.97,-1.92,-0.338,-0.362 (inactive),-0.793,-0.36,0.325 (inactive),-0.603,-2 (inactive),-0.953 (inactive),-1.78 (inactive),1.07 (inactive),0.662 (inactive),0.227 (inactive),0.189 (inactive),-0.894,-0.074
C=C(CCCC)/C(=C/C[C@@H](OC(C)=O)c1cccc(OCCO)c1)c1cc(C(=O)OC)ccc1OC,0.771,0.204,0.622,-2.41,-1.98,1.44,-0.288 (inactive),0.186,-0.679,1.25 (inactive),0.978,1.12 (inactive),0.0348 (inactive),-0.943 (inactive),0.0599 (inactive),0.523 (inactive),0.508 (inactive),0.583 (inactive),0.1,-0.0447
CN1C(=O)C2C=CC(C(O)c3cccs3)N(N(c3ccccc3)c3ccccc3)C2C1=O (stereo not given),-0.404,-1.97,0.44,0.442,0.398,0.27,-1.02 (inactive),-0.24,-0.694,-0.659 (inactive),-0.428,0.754 (inactive),-1.13 (inactive),0.656 (inactive),0.419 (inactive),0.567 (inactive),-0.483 (inactive),0.0156 (inactive),-0.985,0.462
COC(=O)[C@@]1(Cc2ccc(OC)cc2)[C@@H]2[C@@H](CC(=O)[C@H]2CC(=O)C(=O)N(C)C)CN1C(=O)c1ccccc1,-1.45,-0.18,-0.923,-2.24,-4.62,1.1,-0.169 (inactive),-0.735,-2.16,-2.28 (inactive),-0.54,1.05 (inactive),-2.89 (inactive),-0.284 (inactive),1.02 (inactive),0.415 (inactive),0.243 (inactive),0.358 (inactive),-4.19,0.489
[N-]=[N+]=NCc1ccccc1C[C@]1(C(=O)N2CCCCC2)COC(c2ccc(OCCCO)cc2)=N1,0.139,-0.288,-0.689,-3.54,-4.52,-0.792,0.607 (inactive),-1.22,-1.98,0.898 (inactive),0.894,-0.749 (inactive),-0.0967 (inactive),-0.0119 (inactive),0.0405 (inactive),2.36 (inactive),1.4 (inactive),0.815 (inactive),0.791,-0.0604
C[C@]1(C(=O)NC2CC2)c2ccccc2C(=O)N(Cc2cc(F)cc(C(F)(F)F)c2)[C@H]1c1ccc(CO)cc1,-0.685,0.274,0.0046,0.0749,-0.237,1.2,0.0232 (inactive),0.107,-0.328,1.79 (inactive),1.53,0.411 (inactive),0.872 (inactive),0.712 (inactive),-0.646 (inactive),1.34 (inactive),0.425 (inactive),0.401 (inactive),1.04,0.195
COc1ccc(CCNC(=O)[C@@]2(C)c3ccccc3C(=O)N(Cc3ccc(OC(F)(F)F)cc3)[C@H]2c2ccc(CO)cc2)cc1,0.109,0.965,-0.0665,-2.23,-2.3,2.56,0.434 (inactive),-0.114,0.0946,2.43 (inactive),1.4,-0.553 (inactive),0.979 (inactive),-0.0074 (inactive),1.05 (inactive),0.362 (inactive),0.0466 (inactive),-0.657 (inactive),1.3,-0.031
COC(=O)c1ccc(OC)c(/C=C\CC(OC(=O)c2ccncc2)c2ccccc2)c1 (stereo not given),1.46,-0.347,1.04,-1.64,-1.5,0.615,0.202 (inactive),-0.177,0.148,0.271 (inactive),0.887,-2.06 (inactive),0.514 (inactive),-6.33 (inactive),0.792 (inactive),-2.69 (inactive),2.57 (inactive),1.49 (inactive),0.525,0.0774
CCCCCCc1nc(-c2ccc(OC)nc2)c(C)c2c1[Si](C(C)C)(C(C)C)OC2,-0.405,1.26,0.002,-2.26,-2.79,0.103,0.251 (inactive),-0.641,0.498,0.863 (inactive),0.167,-0.121 (inactive),1.86 (inactive),-3 (inactive),0.444 (inactive),-0.745 (inactive),0.746 (inactive),-0.0026 (inactive),0.781,0.128
